Arbovirus anti: blocks arbovirus infection. arbovirus infection cell-based antiviral screen. inhibition, % at 10 µM. 200,000 compounds, 0.37% hits; in the data active = inhibition above about 30%
14-3-3 Bad PPI: disrupts binding of bovine 14-3-3 zeta to phospho-Bad peptide; AID 781; 220,000 compounds, 0.71% hits; inhibition, % at 21.7 µM; TR-FRET 14-3-3zeta/Dy647-pBad peptide displacement, 1 h;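 active = inhibition above about 70%, limit read from the data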;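 note: 0% = full 14-3-3 plus peptide FRET controls and 100% = background without 14-3-3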
Target sequence (P63103 whole entry, looked up): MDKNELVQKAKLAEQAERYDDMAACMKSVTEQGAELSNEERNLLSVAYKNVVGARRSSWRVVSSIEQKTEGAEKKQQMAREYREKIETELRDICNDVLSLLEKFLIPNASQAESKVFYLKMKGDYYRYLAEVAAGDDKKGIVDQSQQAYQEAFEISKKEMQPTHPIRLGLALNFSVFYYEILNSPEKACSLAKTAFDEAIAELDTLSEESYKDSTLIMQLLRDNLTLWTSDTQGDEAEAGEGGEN
Bim-Mcl-1: human Bim-Mcl-1 interaction inhibition; Q07820; Bead-based flow cytometry, Bim peptide-Mcl-1 binding; inhibition, % at 10 µM; 190,000 compounds, 0.1% hits; AID 1009; in the data active = inhibition above about 40%;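 note: 0% = no compound tracer wells and 100% = peptide blocker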
Mcl1-Noxa inh: disrupts binding of human Mcl-1 to Noxa peptide; Q07820; TR-FRET Mcl-1/Noxa peptide binding, 2 h; inhibition, % at 21.7 µM; 220,000 compounds, 1.5% hits; AID 1022;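 active = compounds that cut the protein-peptide binding signal by more than 50% relative to plate controls in a single-dose test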;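 note: His-tagged Mcl-1 with rhodamine Noxa BH3 peptide and terbium anti-His antibody; 0% = Mcl-1 plus Noxa peptide wells and 100% = peptide-only wells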
Mcl1 Bid PPI: Mcl-1/Bid interaction inhibition | inhibition, % at 21.7 µM | Q07820 | 220,000 compounds, 0.97% hits | TR-FRET Mcl-1/Bid-Dy647 peptide binding, 1536-well;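 active = compounds that cut the binding signal by more than half at the single screening dose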;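 note: His-tagged Mcl-1 with europium anti-His antibody binding Bid BH3 peptide; 0% = Mcl-1 plus peptide wells and 100% = peptide-only wells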
The depositor's hits bear a star; . = no result given; [ ] = another dose, or the depositor's remark. An excerpt weighted towards active compounds, which were near 3% of everything screened.

SMILES	Arbovirus anti	14-3-3 Bad PPI	Bim-Mcl-1	Mcl1-Noxa inh	Mcl1 Bid PPI
CCc1ccc(Nc2nnc(SCC(=O)Nc3sccc3C(N)=O)s2)cc1	12	-10	-3	53*	-18
CCN(CC)c1ccc(NC(=O)Nc2ccc(C(C)=O)cc2)cc1	-6	0	-5	97*	5
CCn1c2ccccc2c2cc(NC(=O)c3coc(=O)c(Br)c3)ccc21	.	50	.	69*	38
Cc1cc2ncn(/N=C/c3ccc([N+](=O)[O-])s3)c2cc1C	-28	4	-1	87*	26
C=CCNCCCOc1ccc(Cl)cc1C(C)(C)C	-43	65	2	28	33
CCCCn1c(NCc2ccc3c(c2)OCO3)nc2ccccc21	-2	1	0	66*	-8
CCN1C(=O)c2cccc3c(NS(=O)(=O)c4ccc(NC(C)=O)cc4)ccc1c23	-3	-7	4	-15	-76
COc1ccc(C2C(C#N)=C(N)Oc3cc(O)ccc32)cc1OC (centres undefined)	-5	-6	-2	6	-43
COC(=O)c1ccc(C23CC4(C2)[C@H](CN(CC2CCCCC2)[C@@H]4c2ccccc2)C3c2ccc(C(F)(F)F)cc2)cc1 (some centres undefined)	.	1	.	-12	-59
COc1ccc(N2Cc3cccc(C(=O)N4CCOCC4)c3C2=O)cc1	4	3	-3	13	-36
O=C(O)/C(=C\c1ccccc1Cl)c1ccc(S(=O)(=O)N2CCCCC2)s1	13	6	0	62*	36
COc1cccc(NC(=O)CSc2nc3ccccc3n2C)c1	3	6	-21	-9	85*
O=C(COC(=O)c1cc2ccccc2oc1=O)Nc1ccc(F)cc1F	.	-3	.	9	-7
CCOC(=O)C1(CCc2ccccc2)CCN(C(=O)[C@@H]2C[C@@H](C)NC(=S)N2)CC1	1	-9	-1	6	-78
CCOc1ccc(N2C(=O)S/C(=C\c3cc(OC)c(OC)c(OC)c3)C2=O)cc1	.	1	.	9	-9
CC(=O)Nc1ccc(C2=NNC(=Nc3ccc(S(=O)(=O)N4CCOCC4)cc3)SC2)cc1	.	4	.	80*	-20
CC(=O)NC(Cc1ccccc1C)C(=O)NC1CCN(C(=O)c2ccc(C)cc2)CC1 (centres undefined)	-1	6	-1	23	8
Cc1cc(C)c2nc3sc(C(=O)N4CCOCC4)c(N)c3cc2c1	.	17	.	65*	-112
C(=N\c1nc2ccccc2n1Cc1ccccc1)/c1cccs1	-6	-3	-1	20	51*
CCOc1ccc(-c2ccc(/C=C3/C(=N)N4C=CSC4=NC3=O)o2)c([N+](=O)[O-])c1	-14	84*[fluorescence artefact?]	1	129*	89*
COc1ccc(NC2=NCC(=O)N2Cc2cccs2)cc1	11	75*	2	32	17
Cc1cc(N2CCN(c3ccccn3)CC2)n2cc(-c3ccccc3)nc2n1	3	-13	0	5	-13
COc1ccc(C(=O)NCCN2CCOCC2)c(OC)c1OC	4	-4	-2	10	-14
COC(=O)c1ccc(C)c(NC(=O)CCNC(=O)c2ccc([N+](=O)[O-])cc2)c1	-2	0	46*	15	-11
Cc1ccc(-n2[nH]c(=O)c(-c3ccccn3)c2C)cc1	4	-2	0	7	-8
SMILES	Arbovirus anti	14-3-3 Bad PPI	Bim-Mcl-1	Mcl1-Noxa inh	Mcl1 Bid PPI
O=c1cc(CSc2nc3ccccc3c(=O)[nH]2)c2ccc(O)cc2o1	5	-5	0	34	-16
CC1CCCCN1c1nnc(NC(=O)c2cc(-c3ccc(Br)cc3)on2)s1 (centres undefined)	42*	-3	1	24	-26
CC(NC(=O)CN1CCc2ccccc21)c1ccccc1 (centres undefined)	-5	-8	-2	13	-65
COc1cccc(C(C(=O)NC(C)(C)C)N(CC(C)C)C(=O)CCC(=O)Nc2cc(C)on2)c1OC (centres undefined)	-3	-1	3	16	-5
O=C(/C=C/c1ccco1)Nc1ccc2nn(-c3ccccc3)nc2c1	5	11	-5	78*	-46
O=C(Nc1nc2ccccc2s1)c1ccccc1	6	-12	0	14	-18
CCOC(=O)CSc1nc2c(sc(=S)n2-c2ccc(OCC)cc2)c(=O)[nH]1	42*	-8	-2	21	-12
COc1ccc2c(c1)c(=O)oc1cc(OCC(=O)N3CCC(C)CC3)ccc12	-25	7	0	36	2
CC(O)C1CCC2C3CC[C@H]4CC(O)CCC4(C)C3CC3(OCCO3)C12C (some centres undefined)	3	-20	0	1	3
Cc1ccc(/C=c2/sc3nnc(-c4ccccc4Cl)n3c2=O)o1	1	5	-5	39	-22
Cc1ccc2cc(/C=N/NC(=O)CN3CCOCC3)c(Cl)nc2c1	-4	0	0	6	74*
Cc1ccc(CNC(=O)CCS(=O)(=O)c2ccc(Br)cc2)cc1	2	96*	-1	5	-90
COc1ccc(-c2csc(Nc3ncccc3C)n2)cc1	8	-8	1	11	-34
Cc1[nH]n(C(N)=S)c(=O)c1N=Nc1ccc(S(=O)(=O)N2CCCCCC2)cc1	-3	-21	51*	-26	-258
Cc1ccc(/C=c2\sc3nc(-c4ccccc4Br)nn3c2=O)o1	16	-10	9	79*	62*
Cc1ccsc1C(=O)C1CCCN(Cc2cc(F)ccc2-n2cccn2)C1 (centres undefined)	4	-2	-3	-2	-19
COc1ccc(/C=N/n2cnnc2)cc1Br	.	-2	.	4	-38
CN(C)c1ccc(CC(=O)c2nc3ccccc3s2)cc1	-13	25	0	76*	-45
COc1cccc(N(C(=O)CNC(=O)c2ccco2)C(C(=O)NC2CCCCC2)c2ccncc2)c1 (centres undefined)	4	13	1	-1	-2
O=C(Cc1ccc([N+](=O)[O-])cc1)NCc1ccccn1	1	10	3	69*	20
CCOC(=O)c1ccc(NC(=O)Cn2nnc(-c3ccc(F)cc3)n2)cc1	1	-3	-3	23	-3
O=C(Nc1nc2ccccc2[nH]1)c1ccc(Cl)c([N+](=O)[O-])c1	1	35	0	82*	9
Cc1ccc(NC2=NC(=S)N(CC#N)C23CCCCC3)cc1	-14	-5	-4	10	-13
S=C(NCC1CCCO1)N1CCN(Cc2ccccc2)CC1 (centres undefined)	-4	70*	1	22	-3
Cc1ccc(-n2cnnn2)c2cccnc12	1	-4	8	-32	57*
CC(C)CC(c1nnnn1CCc1ccccc1)N1CCN(C(=O)c2ccco2)CC1 (centres undefined)	-1	5	-7	20	-4
Cc1ccc(C)c(N=Cc2ccc(-c3ccc([N+](=O)[O-])cc3)o2)c1	-12	-13	2	-12	-31
